Our source for the binding signal values is article PMC7862700, “An all-to-all approach to the identification of sequence-specific readers for epigenetic DNA modifications on cytosine”.

Holding throughout (experiment): DAPPL (digital affinity profiling via proximity ligation, sequencing); 10 mM Tris-HCl pH 7.5, 50 mM NaCl, 1 mM DTT, 4% glycerol, room temperature, 30 min; GST-TFs on glutathione beads, 16-mer random dsDNA library, 0.1% formaldehyde crosslink after washing; high values mean tight binding
Holding throughout (conditions): protein: recombinant; tags: N-terminal GST; dsDNA, one strand shown

One assay addresses T1, ELK1 (Homo sapiens, UniProt P19419 1-428).
T1 sequence: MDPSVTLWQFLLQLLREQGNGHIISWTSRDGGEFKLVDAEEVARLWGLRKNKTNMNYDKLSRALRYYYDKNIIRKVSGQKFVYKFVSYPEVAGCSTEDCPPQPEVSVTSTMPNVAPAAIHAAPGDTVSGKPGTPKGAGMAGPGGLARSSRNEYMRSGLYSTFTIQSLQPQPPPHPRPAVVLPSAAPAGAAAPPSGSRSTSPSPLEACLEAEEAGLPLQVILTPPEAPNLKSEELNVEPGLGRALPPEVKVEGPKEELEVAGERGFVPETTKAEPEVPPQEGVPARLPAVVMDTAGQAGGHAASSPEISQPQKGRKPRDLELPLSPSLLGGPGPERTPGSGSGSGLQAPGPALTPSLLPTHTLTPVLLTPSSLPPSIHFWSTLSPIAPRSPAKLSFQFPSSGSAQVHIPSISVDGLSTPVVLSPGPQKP
In a few lines: (§1)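 The binding signal reported is, for every hexamer, its read frequency for a factor over its read frequency for the tag-only sample. Reads came from pools of yeast-expressed, GST-fused human transcription factors on glutathione beads, barcoded with DNA and mixed with that sample, which were incubated with 200 nmole of a random double-stranded 16-mer DNA library in Tris/NaCl/DTT/glycerol buffer at room temperature for 30 min. After washing, the pools were crosslinked with 0.1% formaldehyde, proximity-ligated with BsaI/T4 ligase for 1 h at 37 °C, PCR-amplified and sequenced on an Illumina NextSeq500.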

The target in a further assay is T2, GABPA (Homo sapiens, UniProt Q06546 1-454).
T2 sequence: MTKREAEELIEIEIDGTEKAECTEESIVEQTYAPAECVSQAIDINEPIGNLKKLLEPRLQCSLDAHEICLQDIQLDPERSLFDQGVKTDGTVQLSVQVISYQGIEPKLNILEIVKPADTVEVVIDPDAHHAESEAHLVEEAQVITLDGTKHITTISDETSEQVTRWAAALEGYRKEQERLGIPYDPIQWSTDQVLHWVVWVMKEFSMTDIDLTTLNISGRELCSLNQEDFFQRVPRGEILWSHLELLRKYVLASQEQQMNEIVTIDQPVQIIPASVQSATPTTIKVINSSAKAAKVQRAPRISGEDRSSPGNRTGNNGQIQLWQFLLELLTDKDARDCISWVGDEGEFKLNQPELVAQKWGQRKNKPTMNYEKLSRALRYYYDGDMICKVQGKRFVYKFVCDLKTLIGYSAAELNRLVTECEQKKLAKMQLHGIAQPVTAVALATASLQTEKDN
In a few lines: as §1

Another assay addresses T3, ERG (Homo sapiens, UniProt P11308 1-479).
T3 sequence: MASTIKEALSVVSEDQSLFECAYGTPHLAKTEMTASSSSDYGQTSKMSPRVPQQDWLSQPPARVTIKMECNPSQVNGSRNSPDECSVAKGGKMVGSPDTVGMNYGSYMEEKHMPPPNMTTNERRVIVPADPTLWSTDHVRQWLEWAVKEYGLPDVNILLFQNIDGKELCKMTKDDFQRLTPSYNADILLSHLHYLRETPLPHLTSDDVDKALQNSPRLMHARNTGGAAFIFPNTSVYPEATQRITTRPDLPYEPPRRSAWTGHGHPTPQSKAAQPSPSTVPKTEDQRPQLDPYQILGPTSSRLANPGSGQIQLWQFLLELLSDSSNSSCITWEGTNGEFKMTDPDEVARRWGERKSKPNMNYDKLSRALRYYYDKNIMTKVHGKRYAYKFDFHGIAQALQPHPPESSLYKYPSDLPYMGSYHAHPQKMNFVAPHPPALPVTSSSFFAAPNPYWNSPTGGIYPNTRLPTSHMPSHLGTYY
In outline:
as §1

Another assay addresses ELF1 (Homo sapiens, UniProt P32519 1-619). In a few lines: as §1
Another assay addresses T4, EHF (Homo sapiens, UniProt Q9NZC4 1-300).
T4 sequence: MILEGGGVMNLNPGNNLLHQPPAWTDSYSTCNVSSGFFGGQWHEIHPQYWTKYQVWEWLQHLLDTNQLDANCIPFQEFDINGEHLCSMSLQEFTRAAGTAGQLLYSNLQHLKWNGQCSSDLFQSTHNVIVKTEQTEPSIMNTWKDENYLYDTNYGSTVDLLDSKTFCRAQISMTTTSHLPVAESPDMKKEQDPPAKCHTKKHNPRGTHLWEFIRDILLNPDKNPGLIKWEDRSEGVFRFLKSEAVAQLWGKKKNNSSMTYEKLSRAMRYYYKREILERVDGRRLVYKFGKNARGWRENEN
In outline: as §1

The next assay concerns the target SPIB (Homo sapiens, UniProt Q01892 1-262). In a few lines: as §1
The target of the next assay is T5, FEV (Homo sapiens, UniProt Q99581 1-238).
T5 sequence: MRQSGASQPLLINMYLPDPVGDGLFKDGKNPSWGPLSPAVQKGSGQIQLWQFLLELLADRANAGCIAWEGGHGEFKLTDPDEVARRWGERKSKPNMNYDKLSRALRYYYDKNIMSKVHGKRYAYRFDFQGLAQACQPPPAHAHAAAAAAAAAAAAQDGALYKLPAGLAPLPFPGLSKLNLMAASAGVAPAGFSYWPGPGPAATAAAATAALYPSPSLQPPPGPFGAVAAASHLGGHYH
In a few lines: as §1

For another assay, the target named is ETV5 (Homo sapiens, UniProt P41161 1-510). In a few lines:
as §1

A further assay deals with ELF4 (Homo sapiens, UniProt Q99607 1-663). In a few lines: as §1
A further assay concerns the target T6, ELK4 (Homo sapiens, UniProt P28324-2 1-405).
T6 sequence: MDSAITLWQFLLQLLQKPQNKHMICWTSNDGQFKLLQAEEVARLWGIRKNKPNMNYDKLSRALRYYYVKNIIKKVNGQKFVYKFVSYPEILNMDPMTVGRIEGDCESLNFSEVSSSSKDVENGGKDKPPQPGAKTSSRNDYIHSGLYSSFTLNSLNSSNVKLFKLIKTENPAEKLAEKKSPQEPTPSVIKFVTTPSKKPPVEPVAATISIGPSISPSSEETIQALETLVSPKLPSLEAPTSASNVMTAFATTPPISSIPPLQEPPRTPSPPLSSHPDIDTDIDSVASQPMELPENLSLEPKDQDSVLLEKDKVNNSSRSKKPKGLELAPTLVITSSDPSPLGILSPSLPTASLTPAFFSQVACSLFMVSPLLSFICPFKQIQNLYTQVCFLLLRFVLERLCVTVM
In outline: as §1

ELF1, sequence (P32519 whole entry): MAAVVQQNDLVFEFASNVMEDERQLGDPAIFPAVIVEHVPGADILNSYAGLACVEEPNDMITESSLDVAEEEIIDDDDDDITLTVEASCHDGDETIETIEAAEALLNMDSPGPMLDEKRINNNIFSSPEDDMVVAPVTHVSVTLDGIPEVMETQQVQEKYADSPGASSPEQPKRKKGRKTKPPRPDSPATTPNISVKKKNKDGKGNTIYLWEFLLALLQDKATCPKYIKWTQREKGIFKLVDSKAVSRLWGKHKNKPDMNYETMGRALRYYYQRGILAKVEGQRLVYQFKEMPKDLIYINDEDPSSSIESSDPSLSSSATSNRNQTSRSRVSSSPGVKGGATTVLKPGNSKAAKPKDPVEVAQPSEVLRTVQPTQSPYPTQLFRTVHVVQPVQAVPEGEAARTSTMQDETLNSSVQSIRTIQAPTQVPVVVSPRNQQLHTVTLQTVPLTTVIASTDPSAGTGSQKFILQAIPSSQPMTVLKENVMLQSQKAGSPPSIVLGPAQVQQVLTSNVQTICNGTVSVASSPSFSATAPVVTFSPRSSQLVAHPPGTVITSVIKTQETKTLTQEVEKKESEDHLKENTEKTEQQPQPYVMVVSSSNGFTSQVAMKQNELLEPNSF
ETV5, sequence (P41161 whole entry): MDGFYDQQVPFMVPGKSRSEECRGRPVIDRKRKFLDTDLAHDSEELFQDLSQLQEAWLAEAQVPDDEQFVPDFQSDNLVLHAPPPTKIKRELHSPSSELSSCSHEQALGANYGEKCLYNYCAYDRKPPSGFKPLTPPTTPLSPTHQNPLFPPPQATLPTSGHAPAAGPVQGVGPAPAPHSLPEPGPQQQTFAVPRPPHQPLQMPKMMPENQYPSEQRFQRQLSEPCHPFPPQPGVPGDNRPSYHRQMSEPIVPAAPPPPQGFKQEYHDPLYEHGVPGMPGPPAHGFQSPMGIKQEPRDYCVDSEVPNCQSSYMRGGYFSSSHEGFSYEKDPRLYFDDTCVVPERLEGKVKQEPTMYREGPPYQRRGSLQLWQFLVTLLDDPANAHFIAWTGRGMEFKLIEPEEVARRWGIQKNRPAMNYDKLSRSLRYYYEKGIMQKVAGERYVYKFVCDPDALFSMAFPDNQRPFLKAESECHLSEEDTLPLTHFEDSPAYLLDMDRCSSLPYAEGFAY
SPIB, sequence (Q01892 whole entry): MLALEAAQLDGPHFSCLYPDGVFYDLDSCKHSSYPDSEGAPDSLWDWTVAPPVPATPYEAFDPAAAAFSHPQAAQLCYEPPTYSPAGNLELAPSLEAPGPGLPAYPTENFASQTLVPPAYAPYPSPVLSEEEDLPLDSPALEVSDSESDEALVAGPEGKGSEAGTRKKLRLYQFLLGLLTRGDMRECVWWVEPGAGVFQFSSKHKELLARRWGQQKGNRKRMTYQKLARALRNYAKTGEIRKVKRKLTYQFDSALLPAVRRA
ELF4, sequence (Q99607 whole entry): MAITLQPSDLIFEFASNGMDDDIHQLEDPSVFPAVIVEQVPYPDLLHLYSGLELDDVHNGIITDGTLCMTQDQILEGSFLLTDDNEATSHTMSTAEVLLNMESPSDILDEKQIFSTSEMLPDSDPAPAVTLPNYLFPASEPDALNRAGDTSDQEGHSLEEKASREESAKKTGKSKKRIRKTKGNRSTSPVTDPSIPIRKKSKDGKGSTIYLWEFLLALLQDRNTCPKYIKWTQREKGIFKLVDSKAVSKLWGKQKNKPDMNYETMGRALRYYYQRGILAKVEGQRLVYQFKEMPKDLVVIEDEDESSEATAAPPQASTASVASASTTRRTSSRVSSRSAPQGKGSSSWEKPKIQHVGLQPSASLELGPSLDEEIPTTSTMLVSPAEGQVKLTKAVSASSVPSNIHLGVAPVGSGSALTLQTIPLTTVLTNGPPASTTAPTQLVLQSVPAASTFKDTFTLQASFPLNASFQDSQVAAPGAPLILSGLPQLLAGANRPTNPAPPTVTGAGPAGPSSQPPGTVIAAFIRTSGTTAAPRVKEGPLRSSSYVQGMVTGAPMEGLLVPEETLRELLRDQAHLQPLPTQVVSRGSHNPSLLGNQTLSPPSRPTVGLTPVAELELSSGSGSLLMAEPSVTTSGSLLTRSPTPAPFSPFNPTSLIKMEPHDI

On to CCCAAA, for which the binding signal was 1.15 fold enrichment (6-mer frequency, TF over GST control) with ELK1; 1.17 fold enrichment (6-mer frequency, TF over GST control) with GABPA; 1.13 fold enrichment (6-mer frequency, TF over GST control) in the assay with ERG; 1.18 fold enrichment (6-mer frequency, TF over GST control) in the assay with ELF1; 1.12 fold enrichment (6-mer frequency, TF over GST control) in the assay with EHF; 1.14 fold enrichment (6-mer frequency, TF over GST control) with SPIB. Moreover, the binding signal with FEV is 1.08 fold enrichment (6-mer frequency, TF over GST control); with ETV5, 1.07 fold enrichment (6-mer frequency, TF over GST control); with ELF4, 1.17 fold enrichment (6-mer frequency, TF over GST control); with ELK4, 1.06 fold enrichment (6-mer frequency, TF over GST control).
